Experimental data reported in the supplement of paper PMC6555819.

How the values were obtained:
Test in all cases: PBM binding z-score (relative to random genomic background probes); higher = stronger binding; sequences stand for … in GC…GCGATTGACAGCGTAGAATGAAGG
[1] = system: FXR:RXRa (NR concentration 270 nM, RXRa partner concentration 90 nM)
Method in brief: (§1)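 For binding z-scores, the reference was random background probes on custom Agilent 4×180K protein-binding microarrays. These arrays were incubated 1 h with ligand-free nuclear receptor dimers in PBS pH 7.4, 2% milk, 0.02% Triton X-100, 1 mM DTT, 0.2 mg/mL BSA and 0.4 mg/ml salmon testes DNA. Fluorescence was scanned after antibody detection of each partner (one per run) and regression-normalized.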

[2] = system: LXRa:RXRa (NR concentration 270 nM, RXRa partner concentration 90 nM)
Method in brief: as §1

[3] = system: LXRa homodimer (NR concentration 270 nM)
Method in brief: as §1

[4] = system: LXRb:RXRa (NR concentration 270 nM, RXRa partner concentration 90 nM)
Method in brief: as §1

[5] = system: LXRb homodimer (NR concentration 270 nM)
Method in brief: as §1

[6] = system: PPARa:RXRa (NR concentration 270 nM, RXRa partner concentration 90 nM)
Method in brief: as §1

[7] = system: PPARg:RXRa (NR concentration 180 nM, RXRa partner concentration 90 nM)
Method in brief: as §1

[8] = system: PPARg:RXRa 270nM:90nM, anti-RXR (NR concentration 270 nM, RXRa partner concentration 90 nM)
Method in brief: as §1

[9] = system: PPARg:RXRa 30nM:10nM, anti-RXR (NR concentration 30 nM, RXRa partner concentration 10 nM)
Method in brief: as §1

[10] = system: PPARg:RXRa 90nM:30nM, anti-RXR (NR concentration 90 nM, RXRa partner concentration 30 nM)
Method in brief: as §1

[11] = system: PPARg:RXRa DBDmut IVT, anti-RXR (DBD mutation: RXRa K156A/R161A, NR concentration 270 nM, RXRa partner concentration 90 nM)
Method in brief: as §1

[12] = system: PPARg:RXRa IVT, anti-PPARg (NR concentration 270 nM, RXRa partner concentration 90 nM)
Method in brief: as §1

[13] = system: PPARg DBDmut:RXRa IVT, anti-PPARg (DBD mutation: PPARg1 K132A/R137A, NR concentration 270 nM, RXRa partner concentration 90 nM)
Method in brief: as §1

[14] = system: PPARg DBDmut IVT, anti-PPARg (DBD mutation: PPARg1 K132A/R137A, NR concentration 270 nM)
Method in brief: as §1

[15] = system: PPARg homodimer (NR concentration 180 nM)
Method in brief: as §1

[16] = system: PXR:RXRa (NR concentration 270 nM, RXRa partner concentration 90 nM)
Method in brief: as §1

[17] = system: PXR homodimer (NR concentration 270 nM)
Method in brief: as §1

[18] = system: RARa:RXR (NR concentration 270 nM, RXRa partner concentration 90 nM)
Method in brief: as §1

[19] = system: RARa homodimer (NR concentration 270 nM)
Method in brief: as §1

[20] = system: RARb:RXRa (NR concentration 270 nM, RXRa partner concentration 90 nM)
Method in brief: as §1

Sequence	PBM binding z-score [1]	PBM binding z-score [2]	PBM binding z-score [3]	PBM binding z-score [4]	PBM binding z-score [5]	PBM binding z-score [6]	PBM binding z-score [7]	PBM binding z-score [8]	PBM binding z-score [9]	PBM binding z-score [10]	PBM binding z-score [11]	PBM binding z-score [12]	PBM binding z-score [13]	PBM binding z-score [14]	PBM binding z-score [15]	PBM binding z-score [16]	PBM binding z-score [17]	PBM binding z-score [18]	PBM binding z-score [19]	PBM binding z-score [20]
TCTTGTAGATCAAGCAGGTTCAGAAAGCCTGAGT	0.0146	0.179	-0.177	0.301	-0.777	0.691	-0.504	1.16	2.45	1.72	1.67	0.23	-0.203	-0.258	-0.265	1.42	0.458	0.45	-0.397	-0.164
TCGAGTAGGTTAGTCGGGGCATTCCGCCAACATA	0.02	0.121	-0.495	0.444	-0.721	0.661	-0.328	0.877	1.07	0.912	2.34	2	-0.206	-0.88	-0.0815	0.0285	-0.57	0.175	-0.691	0.585
GCAGACAGGTCAAACGCAGGTAACTCAGGGTGGC	6.46	4.96	1.47	3.62	0.592	5.06	3.15	3.59	0.933	2.14	2.15	1.91	0.427	-0.842	2	3.06	-0.42	4.18	-0.318	4.17
TCATGTAGATCAAGCAGGTTAAGAAAGCCTGAGT	0.865	0.684	-0.0467	0.774	-0.523	0.929	-0.116	1.74	3.28	2.36	2.01	0.466	0.49	0.274	0.552	0.746	0.293	0.72	-0.363	-0.0113
AGAATGAGGTTATAGGTAGATCAGGGAAGAAAGT	2.06	2.1	0.425	1.89	0.41	3.67	4.23	4.73	3.33	4.47	2.86	2.76	1.2	1.03	1.63	1.52	1.49	1.93	1.46	1.72
CGAACTAGGTCAGGACAGGACAGTGAAGGATGAT	1.85	0.936	-0.238	0.443	-0.587	3.13	5.98	5.1	2.35	4.11	7.58	7.47	1.64	0.603	0.819	1.25	-0.213	0.766	-0.133	3.44
TATACAGGGTAAAAGGCCAGAGTACGAATGTCGA	0.526	0.732	0.094	0.483	0.559	2.02	3.63	4.11	2.26	3.82	1.68	2.88	1.57	1.04	1.27	0.286	0.409	0.32	0.622	1.85
